According to PubChem BioAssay (EPA / NIEHS):
The source made the active and inactive calls. How the source made its calls: active means hit-call score of the fitted dose curve at least 0.9, where 1 is the maximum; inactive means score below 0.9.

Columns and labels:
[1] = CCTE_Padilla_ZF_Score.General: CCTE's 144 Hour Post-fertilization zebrafish Assay Score for General Malformation, Padilla Lab (AID 2284411)
How it was run: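 Malformation, death and hatching were scored at 6 dpf by two blinded observers under a stereo microscope. Embryos were dosed singly from 6-8 hpf in sealed plates of 10% Hanks' at 26C and rinsed on 5 dpf; DMSO baseline.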

[2] = Tanguay_ZF_120hpf_CRAN: Oregon State University Tanguay Lab 120 Hour Post-fertilization zebrafish Assay for Craniofacial Malformation (AID 2284397)
How it was run: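 Scoring of craniofacial malformation as a binary endpoint was done at 120 hpf by brightfield microscopy and was not done in dead embryos. Exposure was static, starting at 6 hpf, in dechorionated wild-type embryos held singly at 28C with 0.64% DMSO final.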

[3] = Tanguay_ZF_120hpf_MORT: Oregon State University Tanguay Lab 120 Hour Post-fertilization zebrafish Assay for Mortality (AID 2284399)
How it was run: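 Mortality, recorded present/absent via brightfield imaging at 24 and 120 hpf, in 5D zebrafish embryos exposed statically from 6 hpf after pronase chorion removal. Exposure at 28C, 0.64% DMSO vehicle, DMSO baseline.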

[4] = Tanguay_ZF_120hpf_EDEM: Oregon State University Tanguay Lab 120 Hour Post-fertilization zebrafish Assay for Edema Malformation (AID 2284400)
How it was run: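 Edema recorded as a binary endpoint under brightfield at 120 hpf, excluding embryos that died. Exposure was static, sealed, 28C, from 6 hpf in dechorionated wild-type larvae, final DMSO 0.64%, DMSO as baseline.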

[5] = Tanguay_ZF_120hpf_BRN: Oregon State University Tanguay Lab 120 Hour Post-fertilization zebrafish Assay for Brain Region Malformation (AID 2284402)
How it was run: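 Binary brightfield scoring of brain malformation at 120 hpf in 5D wild-type larvae, chorion removed with pronase at 4 hpf. Static exposure began at 6 hpf, 28C, sealed plates, DMSO 0.64% (vol/vol) as vehicle baseline.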

[6] = Tanguay_ZF_120hpf_TCHR: Oregon State University Tanguay Lab 120 Hour Post-fertilization zebrafish Assay for Touch Responsive (AID 2284403)
How it was run: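 Binary touch-response calls are made at 120 hpf in 5D wild-type zebrafish larvae. These larvae were dechorionated with pronase and exposed singly from 6 hpf in sealed, dark plates at 28 °C with 0.64% DMSO final; dead embryos are excluded.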

[7] = CCTE_Padilla_ZF_Score.Spine: CCTE's 144 Hour Post-fertilization zebrafish Assay Score for Spine Malformation, Padilla Lab (AID 2284407)
How it was run: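 Spine malformation scored at 6 dpf by two independent blinded observers under stereomicroscope, after static sealed exposure from 6–8 hpf at 26C in Hanks' solution with rinse on 5 dpf. Positive-direction fit against DMSO control.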

[8] = CCTE_Padilla_ZF_Score.Swim_bladder: CCTE's 144 Hour Post-fertilization zebrafish Assay Score for Swim Bladder Malformation, Padilla Lab (AID 2284408)
How it was run: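 Swim bladder inflation scored at 6 dpf by two blinded observers under a stereo microscope. Exposure ran from 6–8 hpf in sealed wells of 10% Hanks' at 26C, with rinsing at 5 dpf; DMSO served as baseline.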

[9] = CCTE_Padilla_ZF_Score.Position: CCTE's 144 Hour Post-fertilization zebrafish Assay Score for Position, Padilla Lab (AID 2284409)
How it was run: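 Wild-type zebrafish embryos (with chorions) exposed singly from 6–8 hpf in sealed wells of Hanks' solution at 26C, rinsed at 5 dpf. At 6 dpf, blinded assessors scored abnormal water-column position by brightfield stereomicroscopy, relative to DMSO.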

[10] = CCTE_Padilla_ZF_Score.Living: CCTE's 144 Hour Post-fertilization zebrafish Assay Score for Viability, Padilla Lab (AID 2284410);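 further: larval death at 6 dpf judged by absent heartbeat or coagulation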
How it was run: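 Mortality at 6 dpf, judged as absent heartbeat or coagulation by two blinded observers, after sealed static exposure beginning at 6–8 hpf at 26C. Larvae were rinsed free of chemical at 5 dpf, and activity was fitted relative to DMSO.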

[11] = CCTE_Padilla_ZF_Score.Any: CCTE's 144 Hour Post-fertilization zebrafish Assay Score for Any Mortality or Malformation, Padilla Lab (AID 2284416)
How it was run: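 Wild-type zebrafish embryos with chorions, one per well in 10% Hanks' from 6–8 hpf, dosed in sealed plates at 26 C, 14:10 h light:dark; rinsed at 5 dpf; blinded scoring at 6 dpf for death or malformation, versus DMSO.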

TTR (gene 7276) = assay: CCTE_GLTED_hTTR_0.125uM: CCTE's human Transthyretin (hTTR) Inhibition Assay, with 0.125uM TTR, Great Lakes Toxicology and Ecology Division (GLTED) Lab (AID 2284431);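 further: hits lower the fluorescence signal relative to DMSO baseline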
How it was run: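 TTR 0.125uM + test chemical, 2 h; ANSA probe displacement; ex 380/em 475 fluorescence; signal loss vs DMSO control.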

[12] = CCTE_Padilla_ZF_Score.Blood_pooling: CCTE's 144 Hour Post-fertilization zebrafish Assay Score for Blood Pooling, Padilla Lab (AID 2284415)
How it was run: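 Blood pooling was scored at 6 dpf under a stereo microscope by two blinded assessors, fitted upward against DMSO. Single embryos were dosed at 6–8 hpf in 10% Hanks', kept sealed at 26C (14:10 h cycle) and rinsed at 5 dpf.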

[13] = CCTE_Padilla_ZF_Score.Craniofacial: CCTE's 144 Hour Post-fertilization zebrafish Assay Score for Craniofacial Malformation, Padilla Lab (AID 2284405)
How it was run: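 Craniofacial defects were scored at 6 dpf by two blinded observers using stereomicroscopy. Exposure of wild-type embryos began at 6–8 hpf in sealed wells of 10% Hanks' solution at 26C, with chemical removed by rinsing at 5 dpf.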

Measured: AC50

Oc1ccc(Nc2ccccc2)cc1
inactive: [1]

N=C(N)C(F)(F)C(F)(F)C(F)(F)C(F)(F)C(F)(F)C(F)(F)C(F)(F)F
active: [10] 22.2 µM | [11] 22.2 µM
not listed: TTR (gene 7276) | [12] | [13]
inactive: all other assays above

C=CC(=O)OCC(F)(F)C(F)(F)C(F)(F)C(F)(F)C(F)(F)C(F)(F)C(F)(F)F
not listed: TTR (gene 7276) | [12] | [13]
inactive: all other assays above

OCC(F)(F)C(F)(F)C(F)(F)C(F)(F)C(F)(F)C(F)F
not listed: TTR (gene 7276) | [12] | [13]
inactive: all other assays above

c1ccc(B(c2ccccc2)c2ccccc2)cc1
active: TTR (gene 7276) 1.6 µM

FC(F)(F)C(F)(F)C(F)(F)C(F)(F)C(F)(F)C(F)(F)CC1CO1 (configuration not stated)
not listed: TTR (gene 7276) | [12] | [13]
inactive: all other assays above

O=C(O)C(F)(F)C(F)(F)OC(F)(F)F
not listed: TTR (gene 7276) | [12] | [13]
inactive: all other assays above

CCCCCCC(C)OC(=O)CCCCC(=O)OC(C)CCCCCC (configuration not stated)
inactive: [1]

C=CC(F)(F)C(F)(F)C(F)(F)C(F)(F)C(F)(F)C(F)(F)C(F)(F)C(F)(F)F
not listed: TTR (gene 7276) | [12] | [13]
inactive: all other assays above

FC(F)(Br)C(F)(F)C(F)(F)C(F)(F)C(F)(F)C(F)(F)Br
inactive: [7] | [8] | [9] | [10] | [1] | [12] | [11]

O=C(Cl)C(F)(F)C(F)(F)C(F)(F)C(F)(F)C(F)(F)C(F)(F)C(F)(F)C(F)(F)F
inactive: [7] | [8] | [9] | [10]
active: [1] 11.4 µM | [11] 29.4 µM

O=S(=O)(O)C(F)(F)C(F)(F)C(F)(F)C(F)(F)C(F)(F)C(F)(F)C(F)(F)F
active: [2] 33.4 µM | [4] 46.3 µM | [5] 52.4 µM | [6] 43.2 µM | [8] 21.3 µM | [9] 22 µM | [10] 71 µM | [1] 16.6 µM | [11] 21.3 µM
inactive: [3] | [7]

O=C(O)C(F)(F)C(F)(F)C(F)(F)C(F)(F)C(F)(F)C(F)(F)C(F)(F)C(F)(F)C(F)(F)C(F)F
active: [3] 37 µM | [10] 17.5 µM | [1] 15.8 µM | [11] 15 µM
not listed: TTR (gene 7276) | [12] | [13]
inactive: all other assays above

CCCCC(CC)COP(=O)(O)OCC(CC)CCCC (configuration not stated)
active: TTR (gene 7276) 5.44 µM

FC(F)(F)C(F)(F)C(F)(F)C(F)(F)C(F)(F)C(F)(F)CCS
inactive: [7] | [8] | [9] | [10] | [1] | [11]

Nc1ccc([N+](=O)[O-])cc1O
inactive: [1]

FC(F)(I)C(F)(F)C(F)(F)C(F)(F)I
active: [13] 76.2 µM | [8] 27.5 µM | [1] 24.3 µM | [11] 16.9 µM
inactive: [7] | [9] | [10]

O=C(O)C(F)(OC(F)(F)C(F)(OC(F)(F)C(F)(F)C(F)(F)F)C(F)(F)F)C(F)(F)F (configuration not stated)
not listed: TTR (gene 7276) | [13]
inactive: all other assays above

OCC(F)(F)C(F)(F)C(F)(F)C(F)(F)C(F)(F)C(F)(F)F
active: [10] 88 µM | [11] 80.5 µM
not listed: TTR (gene 7276) | [12] | [13]
inactive: all other assays above
